This is a sample that favours compounds with a hit; in the whole collection about 7.4% have one here.
Tau filament bind – binds recombinant human tau filaments; P10636; recombinant tau filaments, thioflavin S fluorescence, 15 h; filaments grown with octadecylsulfate alongside compound; Potency, µM (doses to about 57.1 µM), for inactives: at the top dose activity change, negative = inhibition; actives 2% (n = 71,000); AID 596;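 note: % is set by controls: 0 for no effect and ±100 for the full control effect; actives lower thioflavin S fluorescence by blocking filaments or displacing dye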
Target sequence (P10636 whole entry, looked up): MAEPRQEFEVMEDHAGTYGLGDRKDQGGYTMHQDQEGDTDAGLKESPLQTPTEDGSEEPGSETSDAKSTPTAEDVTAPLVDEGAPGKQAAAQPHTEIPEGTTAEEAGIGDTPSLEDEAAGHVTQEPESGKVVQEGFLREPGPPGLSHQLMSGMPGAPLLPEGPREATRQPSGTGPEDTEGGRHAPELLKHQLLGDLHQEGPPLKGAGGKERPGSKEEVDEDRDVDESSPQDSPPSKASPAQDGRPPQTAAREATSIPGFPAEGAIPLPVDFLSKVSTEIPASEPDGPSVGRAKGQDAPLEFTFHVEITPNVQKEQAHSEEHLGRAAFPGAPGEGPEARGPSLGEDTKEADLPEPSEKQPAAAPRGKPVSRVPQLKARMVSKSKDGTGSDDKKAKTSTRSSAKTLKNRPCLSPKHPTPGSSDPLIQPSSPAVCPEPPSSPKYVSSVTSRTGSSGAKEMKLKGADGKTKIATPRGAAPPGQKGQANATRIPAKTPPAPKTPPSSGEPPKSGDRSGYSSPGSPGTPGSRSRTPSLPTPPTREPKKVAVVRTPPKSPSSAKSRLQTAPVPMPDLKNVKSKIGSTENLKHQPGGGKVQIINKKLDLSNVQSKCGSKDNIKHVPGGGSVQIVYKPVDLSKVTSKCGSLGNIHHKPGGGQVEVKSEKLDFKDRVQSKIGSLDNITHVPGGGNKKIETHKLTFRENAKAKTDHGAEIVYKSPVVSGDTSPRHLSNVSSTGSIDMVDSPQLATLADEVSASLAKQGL
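Quantitative HTS: thioflavine S signal from ODS-induced tau filaments, excited at 450 nm, emission 510 nm. Conditions: 1 uM tau, 30 uM ODS, 15 h at 37 C, pH 7.4.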
TSHR ag – agonists of human thyroid stimulating hormone receptor; P16473; HEK293-CNG-TSHR cells (CNG channel as cAMP sensor), membrane potential dye, cAMP; Potency, µM (series often up to 57.1 µM), inactives show at the top dose activation, hits mostly activators; actives 0.48% (n = 73,000); active = well fitted activation curve with a large enough effect in the main read-out, with a control signal flat, not every such curve was filed as active; inconclusive = small, poorly fitted or top-dose-only effect, or a change in a side signal; inactive = no such curve, though single readings can be large or run the other way; % of control where 0% means no effect;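 note: the control signal comes from parental cells without the receptor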
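cAMP rise detected as CNG-channel membrane depolarization by fluorescent dye (emission 590 nm), 30 min after compound, following 60 min dye loading containing 100 uM RO 20-1724 at room temperature. Cells: TSHR/CNG HEK 293, with parental CNG HEK 293 as control.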
CRE Fsk mod – alters forskolin-stimulated CRE reporter signaling in CHO cells | CHO CRE-bla reporter (cAMP response element driving beta-lactamase), forskolin EC10, beta-lactamase ratio | Potency, µM (doses to about 38.2 µM), inactives show at the top dose activity change, negative = inhibition, usual class: activators | actives 2.5% (n = 71,000) | AID 662; active = well fitted activation curve with a large enough effect in the signal ratio, with a control signal flat, not every such curve was filed as active; inconclusive = small, poorly fitted or top-dose-only effect, or effect the other way, or a change in a side signal; the % refers to the signal ratio; note: % of control where 0% means no effect
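Titrated compounds plus EC10 NKH 477 on CHO CRE-bla cells, 3 h, 37 °C. CCF4, 2 h RT. Ratio 460/530 nm → AC50.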
HEK293 cAMP cs – counter-screen for TSHR agonists: cAMP increase in parental HEK293; parental HEK293 CNG cAMP sensor, membrane potential fluorescence; Potency, µM (highest dose often 57.1 µM), inactives show at the highest dose activation, most hits filed as activators; actives 2.5% (n = 73,000); AID 938; note: % of control where 0% means no effect; nearly all actives have a fitted effect of over 55% in size
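Parental HEK 293 cells stably expressing a cAMP-gated CNG channel were loaded with membrane potential dye containing 100 uM RO 20-1724 for 60 min. Compound added for 30 min; depolarization read as fluorescence intensity at 590 nm.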
ERK AVP block – vasopressin-driven ERK pathway inhibition; HEK293-V1b, vasopressin-stimulated pERK AlphaScreen; Potency, µM (highest dose often 57.5 µM), without a hit: at the top dose activity, negative = inhibition, most hits filed as inhibitors; actives 0.99% (n = 72,000); AID 995; note: % is set by controls: 0 for no effect and ±100 for the full control effect; nearly all actives have a fitted effect of over 55% in size
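Phosphorylated ERK1/2 detected via AlphaScreen bead proximity in lysates of V1b-expressing HEK293 cells given 25 nM vasopressin for 5 min after 30 min compound exposure (37 °C). AC50 from Hill equation; basal DMSO 0%, vasopressin 100%.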
Numbers without * were called inactive; ? = inconclusive; · = no result shown; [ ] = dose if it differs, or a comment. Unless noted, calls come from the whole dose curve; as a rule, active = well fitted curve in the direction sought with a large enough effect; inconclusive = small, poorly fitted or top-dose-only effect, or another doubt; inactive = no such curve, though single readings can be large; an effect the other way counts as inactive or inconclusive. Potency is the fitted concentration of half-maximal effect.

SMILES	Tau filament bind	TSHR ag	CRE Fsk mod	HEK293 cAMP cs	ERK AVP block
CCSC(C)CC1C/C(=N/O)c2c(CC)noc2C1 (configuration not stated)	5.0%	15.6%	?	19.2%	-14.3%
COc1cc(OC)cc(-c2cc3nc4c(c(N5CCN(c6ncccn6)CC5)n3n2)CCCC4)c1	22.8%	18.6%	3.16µM*	15.4%	4.8%
O=C(O)c1ccc(S(=O)(=O)Cc2ccccc2)cc1	6.1%	?	2.7%	3.16µM*	17.3%
COc1ccc(N2CCN(C(=O)c3cc4c(-c5cccc(OC)c5)nn(C)c4s3)CC2)cc1	-26.6%	7.2%	3.98µM*	5.6%	?
O=C(c1ccco1)c1cn(CC(=O)N2CCCc3ccccc32)c2ccccc12	1.7%	?	8.8%	25.1µM*	-20.0%
CC(=O)NC1=C(OS(=O)(=O)c2ccc(C)cc2)CN(C)C1=O	5.5%[11.4 µM]	3.2%[11.4 µM]	29.4%[7.6 µM]	-0.9%[11.4 µM]	-14.0%[11.5 µM]
Cc1onc(-c2ccccc2Cl)c1C(=O)Nc1cccc2nsnc12	18.3%	?	?	31.6µM*	7.8%
COc1ccc(Cc2nc(-c3cccs3)no2)cc1OC	-0.3%	?	3.98µM*	?	-4.3%
CCOC(=O)c1c(C)oc2ccc(NS(=O)(=O)c3ccc4c5c(cccc35)C(=O)N4)cc12	7.94µM*	25.1µM*	?	10.0%	?
CCCCCC(=O)c1cc(CC(C(=O)OC)C(=O)OC)cc2cc(OC)c(OC)cc12	·	6.9%[11.4 µM]	·	22.8%[11.4 µM]	27.5%[11.5 µM]
COCCN(CCOC)c1nc(C)nc2c1nc(-c1ccccc1)n2CCN1CCOCC1	9.3%	?	12.6µM*	?	-20.6%
N#CCCn1c(=O)c(CCc2ccccc2)nc2cnc(Oc3cccc(Cl)c3)nc21	-20.4%	?	9.2%	5.01µM*	6.5%
O=C1c2ccccc2C(=O)N1CCCSc1nc2ccccc2o1	3.98µM*	?	?	3.98µM*	?
Cc1ccc2nc3c(cc(C(=O)NCc4ccccc4)c(=N)n3CCCn3ccnc3)c(=O)n2c1	0.501µM*	-7.8%	?	2.7%	8.5%
Cc1cccc(CNc2nc(-c3ccc(C(=O)N(C)C)cc3)nc3ccccc23)c1	128.5%	?	0.794µM*	?	-15.4%
CC(C)CCNC(=O)c1cnn2c(C(F)(F)F)cc(-c3ccco3)nc12	15.8µM*	-0.2%	5.01µM*	28.5%	-14.1%
COc1ccc(Nc2nc(OC)nc(N3CCN(c4ccc(OC)cc4)CC3)n2)cc1	70.0%	-3.4%	17.7%	-2.3%	?
CC1CCN(CC[C@@H]2CCCN2S(=O)(=O)c2cccc(O)c2)CC1	-3.0%	15.4%	-7.1%	8.3%	11.4%
Cn1c(=O)c2c(nc(/C=C\c3cccc(Cl)c3)n2C)n(C)c1=O	-0.8%	6.0%	6.1%	-4.4%	-5.8%
CC(=O)N(CCP(=O)(c1ccccc1)c1ccccc1)Cc1ccco1	-15.6%	?	3.3%	31.6µM*	?
O=C(/C=C(\O)c1ccccc1)c1ccccc1O	·	·	·	·	-23.7%
CC(=O)Nc1cccc(NC(=O)c2c(-c3ccccc3Cl)noc2C)c1	1.2%	21.1%	-0.9%	2.8%	-22.3%
COc1ccc2c(=O)c3c(=O)n(Cc4ccco4)c(C(C)C)nc3oc2c1	-25.5%	8.4%	-11.0%	12.4%	-4.1%
OCCN(CO)CO	19.8%[11.4 µM]	-0.3%[11.4 µM]	-3.0%[7.6 µM]	-5.2%[11.4 µM]	1.5%[11.5 µM]
CN1CCN(c2ccc(NC(=O)c3cccc(OCc4ccccc4)c3)cc2)CC1	7.94µM*	-18.8%	-2.2%	-20.2%	?
SMILES	Tau filament bind	TSHR ag	CRE Fsk mod	HEK293 cAMP cs	ERK AVP block
COc1nc(Nc2ccc(O)cc2)nc(OC(C(F)(F)F)C(F)(F)F)n1	-11.0%	7.9%[11.4 µM]	25.4%	-0.8%	2µM*
COc1ccc(CNc2ncnc3ccc(-c4ccc5c(c4)OCO5)cc23)c(OC)c1	79.8%	?	?	?	?
CC(C)(C)c1csc(NC(=O)c2ccc(Cl)s2)n1	-21.2%	11.7%	?	13.7%	-15.5%
OC[C@@H]1O[C@@H](n2cnc3c(NCCc4ccccc4)ncnc32)[C@@H](O)[C@H]1O	-3.8%	?	-3.8%	?	·
CN(C)c1ncc2nc(-c3ccc(F)cc3)c(=O)n(-c3ccccc3)c2n1	33.3%	?	2.51µM*	?	16.6%
COc1ccccc1N(C(=O)c1ccco1)C(C(=O)NC1CCCC1)c1cccnc1 (configuration not stated)	-0.9%	?	8.4%	?	-7.2%
C=CCNc1ncnc2ccccc12	6.2%	1.4%	4.2%	4.9%	-0.6%
COc1ncc2nc(CCc3ccccc3)c(=O)n(-c3ccccc3)c2n1	-5.9%	?	?	?	-19.0%
N#CCC(=O)Nc1sc2c(c1C(N)=O)CCCC2	?	?	12.6µM*	-55.4%	·
COc1ccc2c3c(cccc13)NN=C2C	15.8µM*	-16.5%	2.8%	-20.8%	4.5%
COc1ccc(C(=O)NC2CCN(S(=O)(=O)Cc3ccccc3)CC2)c(OC)c1	-3.0%	?	-1.3%	10µM*	6.5%
Cc1cc(N2CCN(S(=O)(=O)Cc3ccccc3)CC2)n2ncnc2n1	-1.3%	-1.5%	7.0%	1.9%	-14.4%
CCOC(=O)c1ccccc1Nc1cc(C)nc2nc(C)nn12	18.8%	14.8%	12.6µM*	18.0%	-16.1%
Cc1cnc(CNc2ncnc3ccc(-c4ccccc4Cl)cc23)cn1	26.4%	?	?	?	20µM*
O=C(OC1CCCCC1)c1ccc2c(c1)C1C=CCC1C(C(=O)O)N2 (configuration not stated)	0.631µM*	0.9%	-16.6%	4.2%	45.2%
COc1ccc(C#CC2C=CC(Oc3cc(C)cc(C)c3)C(CO)O2)cc1 (configuration not stated)	·	10.8%[11.4 µM]	·	12.7%[11.4 µM]	8.5%[11.5 µM]
O=[N+]([O-])c1ccc(Cl)cc1Cl	2.0%	?	-8.7%	14.2%	36.1%
NC1=C2NC=N[C@@H]2N(C/C=C\c2ccccc2)C=N1	11.8%[11.4 µM]	-1.7%[11.4 µM]	12.8%[7.6 µM]	-2.8%[11.4 µM]	-6.6%[11.5 µM]
COC(=O)/C=C/C1c2ccccc2C(OC)C1C (configuration not stated)	·	-2.1%[11.4 µM]	·	-5.1%[11.4 µM]	18.4%[11.5 µM]
CCCCCN=c1ccn(Cc2ccccc2)c2ccccc12	81.3%	?	-8.8%	15.8µM*	?
NC(=S)SCCC(=O)O	-2.5%[11.4 µM]	3.6%[11.4 µM]	7.9%[7.6 µM]	-3.3%[11.4 µM]	-17.7%[11.5 µM]
O=C(c1cc2nc(-c3ccco3)cc(C(F)(F)F)n2n1)N1CCCc2ccccc21	-23.9%	16.0%	-4.9%	11.6%	-9.8%
c1ccc(B2OC[C@@H]3OB(c4ccccc4)O[C@H]([C@@H]4COB(c5ccccc5)O4)[C@@H]3O2)cc1	-6.4%[11.4 µM]	4.6%[11.4 µM]	3.1%[7.6 µM]	8.2%[11.4 µM]	5.4%[11.5 µM]
OCC1OC(n2cnc3c(=S)nc[nH]c32)C(O)C1O (configuration not stated)	·	·	·	·	5.4%

Compound activity: PubChem BioAssay, National Center for Advancing Translational Sciences (NCATS)
